# PubChem BioAssay (EPA / NIEHS)
# Calls of active or inactive are those of the source. Rule for the calls: active = hit-call score of the fitted dose curve at least 0.9, where 1 is the maximum; inactive = score below 0.9.
# Legend:
# Details in all cases: mRNA level, 48 h; actives raise or lower the signal
# [1] = read-out: Forkhead box O1 (FOXO1), FOXO1 (gene 2308); assay: LTEA_HepaRG_FOXO1: Life Technologies and Expression Analysis (LTEA) Assay for Forkhead box O1 (FOXO1) using HepaRG (AID 2283456)
# Procedure, shortened: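 HepaRG, 48 h exposure, 8-pt half-log series from 100 uM in 0.5% DMSO, duplicates; Fluidigm qRT-PCR mRNA, housekeeping-normalised; bidirectional fit vs DMSO baseline.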
# [2] = read-out: growth arrest and DNA damage 45 (GADD45A), GADD45A (gene 1647); assay: LTEA_HepaRG_GADD45A: Life Technologies and Expression Analysis (LTEA) Assay for growth arrest and DNA damage 45 (GADD45A) using HepaRG (AID 2283458)
# Procedure, shortened: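 HepaRG, 48 h exposure, 8 conc. (top 100 uM, half-log steps), 0.5% DMSO vehicle, duplicates. Read-out: qRT-PCR mRNA level, housekeeping-normalized (ACTB/GAPDH/POLR2A). Curves fit bidirectionally vs DMSO baseline.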
# [3] = read-out: Forkhead box O3 (FOXO3), FOXO3 (gene 2309); assay: LTEA_HepaRG_FOXO3: Life Technologies and Expression Analysis (LTEA) Assay for Forkhead box O3 (FOXO3) using HepaRG (AID 2283459)
# Procedure, shortened: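 qRT-PCR readout of FOXO3 transcript, normalized to three housekeeping genes (ACTB, GAPDH, POLR2A); gain or loss fitted against 0.5% DMSO vehicle. HepaRG cells, 48 h chemical exposure, 8-point half-log series, top 100 uM.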
# [4] = read-out: ABC Transporter (ABCB1), ABCB1 (gene 5243); assay: LTEA_HepaRG_ABCB1: Life Technologies and Expression Analysis (LTEA) Assay for ABC Transporter (ABCB1) using HepaRG (AID 2283460)
# Procedure, shortened: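 HepaRG, 48 h exposure, 8-pt half-log series from 100 uM, 0.5% DMSO vehicle, duplicates. Readout: ABCB1 transcript by Fluidigm TaqMan qRT-PCR, housekeeping-normalized; bidirectional curve fit vs DMSO baseline.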
# [5] = read-out: growth arrest and DNA damage 45 (GADD45B), GADD45B (gene 4616); assay: LTEA_HepaRG_GADD45B: Life Technologies and Expression Analysis (LTEA) Assay for growth arrest and DNA damage 45 (GADD45B) using HepaRG (AID 2283461)
# Procedure, shortened: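 HepaRG, ~100,000 cells/well, 48 h plating; serum-free induction medium; cpd 100 uM top, half-log x8, 0.5% DMSO, duplicate, 48 h; lysis in RLT, RNA isolation, qRT-PCR; norm ACTB/GAPDH/POLR2A; bidirectional fit vs DMSO.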
# [6] = read-out: ABC Transporter (ABCC3), ABCC3 (gene 8714); assay: LTEA_HepaRG_ABCC3: Life Technologies and Expression Analysis (LTEA) Assay for ABC Transporter (ABCC3) using HepaRG (AID 2283462)
# Procedure, shortened: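 Human HepaRG, 48 h dosing, 8-pt half-log series from 100 uM, 0.5% DMSO vehicle, duplicates. ABCC3 mRNA by TaqMan qRT-PCR, housekeeping-normalized; bidirectional curve fit vs DMSO.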
# [7] = read-out: ABC Transporter (ABCC2), ABCC2 (gene 1244); assay: LTEA_HepaRG_ABCC2: Life Technologies and Expression Analysis (LTEA) Assay for ABC Transporter (ABCC2) using HepaRG (AID 2283464)
# Procedure, shortened: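 HepaRG, 48 h post-plating; serum-free induction medium; cpd 8-pt, 100 uM top, half-log, 0.5% DMSO, duplicate, 48 h. Readout: ABCC2 mRNA by qRT-PCR, norm. ACTB/GAPDH/POLR2A. Bidirectional fit vs DMSO baseline.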
# [8] = read-out: Broad substrate specificity ATP-binding cassette transporter ABCG2 (Homo sapiens) (UniProt Q9UNQ0); assay: LTEA_HepaRG_ABCG2: Life Technologies and Expression Analysis (LTEA) Assay for ABC Transporter (ABCG2) using HepaRG (AID 2283465)
# Procedure, shortened: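 HepaRG, 48 h exposure, 8-pt half-log series from 100 uM, 0.5% DMSO vehicle, duplicates. Readout: ABCG2 transcript by qRT-PCR (Fluidigm array), housekeeping-normalized; bidirectional curve fit relative to DMSO baseline.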
# [9] = read-out: ATP-citrate lyase (ACLY), ACLY (gene 47); assay: LTEA_HepaRG_ACLY: Life Technologies and Expression Analysis (LTEA) Assay for ATP-citrate lyase (ACLY) using HepaRG (AID 2283466)
# Procedure, shortened: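 qRT-PCR readout of ACLY transcript after 48 h chemical treatment of HepaRG cells; expression normalized to three housekeeping genes. Eight-point half-log series, highest 100 uM, 0.5% DMSO vehicle. Gain or loss fitted against DMSO baseline.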
# [10] = read-out: Peroxisomal acyl-coenzyme A oxidase 1 (ACOX1) gene, ACOX1 (gene 51); assay: LTEA_HepaRG_ACOX1: Life Technologies and Expression Analysis (LTEA) Assay for Peroxisomal acyl-coenzyme A oxidase 1 (ACOX1) gene using HepaRG (AID 2283467)
# Procedure, shortened: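 HepaRG, 48 h chemical exposure, 8-pt half-log series from 100 uM top, 0.5% DMSO vehicle, duplicates. Readout: ACOX1 mRNA by Fluidigm qRT-PCR, housekeeping-normalized; bidirectional fit vs DMSO baseline.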
# [11] = read-out: Alkaline Phosphatase, Placental (ALPP) gene, ALPP (gene 250); assay: LTEA_HepaRG_ALPP: Life Technologies and Expression Analysis (LTEA) Assay for Alkaline Phosphatase, Placental (ALPP) gene using HepaRG (AID 2283468);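 for AC50: differentiated human HepaRG liver cells in serum-free induction medium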
# Procedure, shortened: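 HepaRG, 48 h plating then 48 h dosing, serum-free induction medium, 0.5% DMSO. 8 conc, half-log, max 100 uM, duplicates. Endpoint: ALPP transcript by qRT-PCR, housekeeping-normalized; gain or loss fitted vs DMSO.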
# [12] = read-out: Bcl-2 (BAD) gene, BAD (gene 572); assay: LTEA_HepaRG_BAD: Life Technologies and Expression Analysis (LTEA) Assay for Bcl-2 (BAD) gene using HepaRG (AID 2283469)
# Procedure, shortened: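 HepaRG, 48 h exposure, 8-pt half-log curve from 100 uM in 0.5% DMSO, duplicates. Readout: TaqMan qRT-PCR for BAD mRNA, housekeeping-normalised (ACTB/GAPDH/POLR2A); gain or loss fitted against DMSO baseline.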
# [13] = read-out: Bcl-2 (BAX) gene, BAX (gene 581); assay: LTEA_HepaRG_BAX: Life Technologies and Expression Analysis (LTEA) Assay for Bcl-2 (BAX) gene using HepaRG (AID 2283470)
# Procedure, shortened: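 qRT-PCR read-out of BAX mRNA, normalized to three housekeeping genes, after 48 h chemical exposure of human HepaRG cells in serum-free induction medium; eight-point half-log series, top 100 uM, 0.5% DMSO vehicle; bidirectional fit versus DMSO.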
# [14] = read-out: Alpha-fetoprotein (AFP) gene, AFP (gene 174); assay: LTEA_HepaRG_AFP: Life Technologies and Expression Analysis (LTEA) Assay for Alpha-fetoprotein (AFP) gene using HepaRG (AID 2283472)
# Procedure, shortened: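 qRT-PCR (Fluidigm TaqMan) readout of AFP transcript, normalized to three housekeeping genes, fitted bidirectionally against 0.5% DMSO baseline. HepaRG cells received chemicals for 48 h in serum-free induction medium, top concentration 100 uM, half-log steps.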
# [15] = read-out: BCL2L11 (gene 10018); assay: LTEA_HepaRG_BCL2L11: Life Technologies and Expression Analysis (LTEA) Assay for Bcl-2 (BCL2L11) gene using HepaRG (AID 2283473)
# Procedure, shortened: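 Read-out is BCL2L11 transcript level by qRT-PCR, normalized to three housekeeping genes and fitted bidirectionally against 0.5% DMSO vehicle. HepaRG cells received chemicals for 48 h in serum-free induction medium, 100 uM down in half-log dilutions.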
# [16] = read-out: Apolipoprotein A-V (APOA5) gene, APOA5 (gene 116519); assay: LTEA_HepaRG_APOA5: Life Technologies and Expression Analysis (LTEA) Assay for Apolipoprotein A-V (APOA5) gene using HepaRG (AID 2283474)
# Procedure, shortened: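 Readout is APOA5 transcript level by qRT-PCR on Fluidigm dynamic arrays, normalized to three housekeeping genes. HepaRG cultures received chemicals for 48 h at up to 100 uM (half-log steps, 0.5% DMSO), with gain or loss scored relative to DMSO.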
# [17] = read-out: Apoptosis regulator Bcl-2 (Homo sapiens) (UniProt P10415); assay: LTEA_HepaRG_BCL2: Life Technologies and Expression Analysis (LTEA) Assay for Bcl-2 gene using HepaRG (AID 2283475)
# Procedure, shortened: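 qRT-PCR read-out (Fluidigm TaqMan) of BCL2 transcript, normalised to three housekeeping genes, after 48 h chemical exposure of HepaRG cells; 8-point half-log series, top 100 uM, 0.5% DMSO vehicle. Gain or loss of signal fitted relative to DMSO baseline.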
# Sequence of Apoptosis regulator Bcl-2 (Homo sapiens) (P10415 whole entry, looked up): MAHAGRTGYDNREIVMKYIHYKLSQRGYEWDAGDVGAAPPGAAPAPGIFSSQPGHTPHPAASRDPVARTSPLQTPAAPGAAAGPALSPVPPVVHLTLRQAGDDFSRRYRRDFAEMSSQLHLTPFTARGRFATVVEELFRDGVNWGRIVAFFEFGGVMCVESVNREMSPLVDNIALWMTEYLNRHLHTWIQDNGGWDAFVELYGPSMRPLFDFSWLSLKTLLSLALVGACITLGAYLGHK
# Sequence of Broad substrate specificity ATP-binding cassette transporter ABCG2 (Homo sapiens) (Q9UNQ0 whole entry, looked up): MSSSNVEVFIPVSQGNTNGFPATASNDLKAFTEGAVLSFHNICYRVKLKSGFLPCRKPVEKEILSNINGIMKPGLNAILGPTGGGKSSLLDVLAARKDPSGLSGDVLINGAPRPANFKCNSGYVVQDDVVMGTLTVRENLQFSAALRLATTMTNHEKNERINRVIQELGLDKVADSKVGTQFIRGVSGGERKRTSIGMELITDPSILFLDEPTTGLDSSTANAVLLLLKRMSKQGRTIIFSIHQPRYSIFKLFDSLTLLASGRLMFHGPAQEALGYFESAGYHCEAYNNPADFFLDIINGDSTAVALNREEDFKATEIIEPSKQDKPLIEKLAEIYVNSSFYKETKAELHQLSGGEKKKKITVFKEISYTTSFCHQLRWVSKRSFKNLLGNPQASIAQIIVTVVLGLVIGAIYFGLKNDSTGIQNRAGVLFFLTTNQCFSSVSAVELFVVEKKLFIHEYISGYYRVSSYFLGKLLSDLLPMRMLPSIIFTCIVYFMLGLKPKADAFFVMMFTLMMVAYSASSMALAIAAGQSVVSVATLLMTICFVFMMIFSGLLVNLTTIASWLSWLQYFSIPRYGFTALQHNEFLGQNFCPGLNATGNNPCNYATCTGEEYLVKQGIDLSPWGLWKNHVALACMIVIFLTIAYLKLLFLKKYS
smiles,measurement,setting,value
CCc1nn(C)c(C(=O)NCc2ccc(C(C)(C)C)cc2)c1Cl,AC50,[1],0.484 µM (active)
same,AC50,[2],12 µM (active)
same,outcome,[3],inactive
same,outcome,[4],inactive
same,outcome,[5],inactive
same,AC50,[6],0.296 µM (active)
same,AC50,[7],14.3 µM (active)
same,AC50,[8],0.361 µM (active)
same,AC50,[9],0.502 µM (active)
same,AC50,[10],0.369 µM (active)
same,AC50,[11],0.688 µM (active)
same,outcome,[12],inactive
same,AC50,[13],18 µM (active)
same,AC50,[14],0.965 µM (active)
same,AC50,[15],0.636 µM (active)
same,AC50,[16],0.5 µM (active)
same,AC50,[17],0.822 µM (active)
CC(Oc1ccc(Cl)cc1Cl)C(=O)O (stereo not drawn),outcome,[1],inactive
same,outcome,[2],inactive
same,outcome,[3],inactive
same,outcome,[4],inactive
same,outcome,[5],inactive
same,outcome,[6],inactive
same,outcome,[7],inactive
same,outcome,[8],inactive
same,AC50,[9],50 µM (active)
same,outcome,[10],inactive
same,outcome,[11],inactive
same,outcome,[12],inactive
same,outcome,[13],inactive
same,outcome,[14],inactive
same,outcome,[15],inactive
same,outcome,[16],inactive
same,outcome,[17],inactive
O=C(Nc1ccccc1)Nc1ccnc(Cl)c1,outcome,[1],inactive
same,AC50,[2],70.7 µM (active)
same,AC50,[3],25.3 µM (active)
same,AC50,[4],84.3 µM (active)
same,outcome,[5],inactive
same,AC50,[6],85.7 µM (active)
same,AC50,[7],89.9 µM (active)
same,AC50,[8],83.9 µM (active)
same,AC50,[9],80.4 µM (active)
same,AC50,[10],73.7 µM (active)
same,AC50,[11],3.48 µM (active)
same,AC50,[12],74.2 µM (active)
same,outcome,[13],inactive
same,AC50,[14],25.2 µM (active)
same,outcome,[15],inactive
same,AC50,[16],71.9 µM (active)
same,AC50,[17],69.8 µM (active)
CON(C)C(=O)Nc1ccc(Cl)c(Cl)c1,outcome,[1],inactive
same,outcome,[2],inactive
same,AC50,[3],13.4 µM (active)
same,outcome,[4],inactive
same,outcome,[5],inactive
same,outcome,[6],inactive
same,AC50,[7],85 µM (active)
same,AC50,[8],78.2 µM (active)
same,outcome,[9],inactive
same,outcome,[10],inactive
same,AC50,[11],42 µM (active)
same,outcome,[12],inactive
same,outcome,[13],inactive
same,AC50,[14],74.2 µM (active)
same,outcome,[15],inactive
same,outcome,[16],inactive
same,outcome,[17],inactive
